The results in this text go back to PubChem BioAssay AID1789 (The Scripps Research Institute Molecular Screening Center, 2009).

The whole screen tested about 290,000 compounds, of which about 2,700 (0.93%) were called active. The sample holds actives, similar compounds and a random draw of the others, so the mix is not that of the screen. Values without a mark were called inactive.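 Rule for the calls: active = inhibition above the screen-wide mean plus 3 SD, computed separately per campaign (cut at about 16% in these data); inactive = the rest.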 Square brackets hold non-standard residues; d marks the D form. Peptide text beside a SMILES is read from it. * marks the point of attachment. PhAc = O=C(Cc1ccccc1)*

The subject of this test is Heat shock protein HSP 90 (rabbit reticulocyte lysate; luciferase refolding). Nature of the test: inhibitors of HSP90 chaperone activity – cell lysate, luminescence, primary screen (AID 1789).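 Note: 0% = DMSO wells and 100% = 60 µM geldanamycin wells; inhibitors lower the luminescence because luciferase stays unfolded.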 Conditions: 3 h, at 5.6 µM, active compounds read high.
Take `CC(=O)Nc1ccc(-c2nc3ccccc3o2)cc1`: the inhibition – broadly, the relative decrease from the control value, in per cent – is 2.88%.

Take `Cc1ccc(-c2cn3cc(C)ccc3n2)cc1`: the inhibition was 84.1% (active).

For the compound `CC(C)C[C@@H](NC(=O)[C@H]1CCCN1C(=O)Cc1ccccc1)C(N)=O` (PhAc-[dP]-[dL]-NH2), the inhibition was -3.77%. As for `O=C(O)c1ccc(/C=N/Nc2nc(N3CCCCC3)nc(N3CCCCC3)n2)cc1`, the inhibition is 1.51%. For the compound `O=C1CCC([N+](=O)[O-])C(c2ccccc2Br)N1` (centres undefined), the inhibition is 78.7% (active). With `CCc1ccccc1NC(=O)[C@@H]1CCC(=O)N1C1OC(=O)c2c1ccc(OC)c2OC` (some centres undefined) the figure was -1.1%; with `CC(=O)c1ccc(N2CCN(C(=O)CCc3ccccc3)CC2)cc1`, -1.79%. With `O=C(NCCc1ccccn1)c1ccc(COc2ccccc2)o1` the figure was 9%. The same measure for `CC(=O)c1ccc(NC(=O)c2cc(-c3cccs3)on2)cc1`: -4.55%; for `O=c1c2ccccc2nc(N/N=C/c2ccccc2)n1O`: -0.57%. Regarding `Cc1nc2cc(NC(=O)NC3CC3)ccc2n1C`, the inhibition was -3.15%.

With `O=C(c1cccc(Br)c1)N1CCN(C2=NS(=O)(=O)c3ccccc32)CC1`, the inhibition is -0.31%.

For the compound `COc1ccc(Cc2nnc(NC(=O)c3ccc(OC)cc3OC)s2)cc1`, the inhibition was -0.32%. With `COC(=O)C1=C(O)/C(=C/c2ccc(OCC(=O)Nc3ccccc3)cc2)N=C1C` the figure was 3.09%; with `CCCS(=O)(=O)N1CCCC(C(=O)NCCN2CCCCC2C)C1` (centres undefined), 20.8% (active). `CCCCCCC(=O)Nc1nc(C)c(-c2csc(Nc3cc(Cl)ccc3OC)n2)s1`: the inhibition is 4.86%. Regarding `Cc1csc(SCC(=O)Nc2sccc2C#N)n1`, the inhibition is 17.4% (active).

With `CCN(CC)Cc1nc2sc(C)c(C)c2c(=O)[nH]1`, the inhibition is 2.4%.

As for `COc1cccc(N(CC(=O)NC2CCCC2)C(=O)Cn2nnc(-c3ccc(C)o3)n2)c1`, the inhibition is 0.72%. For `c1ccc(NCc2cccc3ccccc23)nc1`, the inhibition was -0.19%. The same measure for `O=C(CCc1nc2ccccc2c(=O)[nH]1)OCC(=O)c1cccc(Cl)c1`: -0.45%. Consider `COc1ccc(C(=S)Nc2ccccc2)cc1`, for which the inhibition is -0.81%. `CC1CCN(CC(O)COc2ccc(C(=O)c3ccccc3)cc2)CC1` (centres undefined): the inhibition was -4.35%.

As for `CCN(CC)CCN1C(=O)C(=O)/C(=C(/O)c2ccc(OC)c(OC)c2)C1c1ccccn1` (centres undefined), the inhibition is 0.07%. The same measure for `CCN(CC)CCN1C(=O)C(=O)/C(=C(/O)c2ccccc2)C1c1ccccc1F` (centres undefined): 1.61%; for `CC(=O)c1ccc(NC(=O)Cn2c(=O)oc3ccccc32)cc1`: -5.66%; for `Cc1ccc(-n2c(SCC(=O)Nc3ncc(Cl)cc3Cl)nc3ccccc32)cc1`: 19.5% (active). With `CC(C)c1nnc(NC(=O)C2CC(=O)N(CCc3ccc(F)cc3)C2)s1` (centres undefined) the figure was -2.78%; with `COCCCNC(=O)CNC(=O)c1nn(-c2ccc(OC)cc2)c(=O)c2ccccc12`, -1.14%. For the compound `Cc1cccc(NC(=O)c2cccc(C(=O)Nc3cccc(C)c3C)n2)c1C`, the inhibition is -2.8%.

As for `COc1ccc(NC(=O)c2ccco2)cc1NC(=O)c1ccc(C#N)cc1F`, the inhibition is -0.59%. With `COc1ccc(CNC(=O)c2ccc3oc(C(C)C)nc3c2)cc1` the figure was -4.27%.

Consider `COc1ccc(C(=O)O/N=C(\N)c2ccccn2)cc1[N+](=O)[O-]`, for which the inhibition is -3.48%. Take `CCN(CCCNC(=O)CCn1c(=O)[nH]c2ccsc2c1=O)c1ccccc1`: the inhibition is 0.39%. The same measure for `Cc1ccc2c(=O)cc(C(=O)NCCc3ccc(S(N)(=O)=O)cc3)oc2c1C`: 0.5%; for `COCc1cc(=O)[nH]c2cc(NC(=O)C(F)(F)F)c(C)cc12`: 43.6% (active). The same measure for `Cc1csc(NC(=O)CSc2nc(=O)cc(N)n2-c2ccc(F)cc2)n1`: -4.86%; for `Cc1cc(C(=O)Cn2cnc3cc([N+](=O)[O-])ccc3c2=O)c(C)n1CC1CCCO1` (centres undefined): -6.94%; for `Cc1nc(-c2ccc([N+](=O)[O-])cc2)c(-c2ccccc2)o1`: 10.2%. On to `COc1cc(C(=O)NN(CCC#N)C2=NS(=O)(=O)c3ccccc32)cc(OC)c1OC`, for which the inhibition was 26.7% (active). With `Cc1onc(-c2ccccc2)c1C(=O)N1CCN(S(=O)(=O)c2ccccc2C(F)(F)F)CC1`, the inhibition is -1.81%. With `CCCc1cc(=O)oc2c(C)c(OC(C)C(=O)NCC(O)c3ccccc3)ccc12` (centres undefined), the inhibition was -5.71%. In the case of `CN(CCO)c1ccc(/C=N/Nc2nncc3ccccc23)cc1`, the inhibition was 58.9% (active).

In the case of `CS(=O)(=O)N1CCN(C(=O)Cc2ccccc2)CC1`, the inhibition was -2.11%. For the compound `CC(C)(C)OC(=O)c1c(N)n(CCCN2CCCC2=O)c2nc3ccccc3nc12`, the inhibition was 17.2% (active). With `CC1CCCCN1CCCNc1ccc(C(CC(N)=O)NC(=O)c2ccccc2)cc1[N+](=O)[O-]` (centres undefined) the figure was -2.66%; with `CCCOc1ccc(C(=O)NCCc2ccccc2)cc1`, 20.7% (active); with `COc1ccc(/C=N/Nc2nc(-c3ccc(C)cc3)c(C#N)c(=O)[nH]2)cc1`, -6.02%. With `O=C(NCCCc1ccccc1)c1cc(COc2c(F)cccc2F)on1`, the inhibition was -1.08%. On to `CCCCOCCCNC(=O)c1ccccc1OCC`, for which the inhibition was 29.5% (active).

As to `O=C(OCC(=O)c1c[nH]c2ccccc12)c1cccc(O)c1`, the inhibition was -4.88%. With `COc1cc(/C=C(\C#N)c2nc3ccccc3[nH]2)ccc1O`, the inhibition was -1.74%. For `NC(=O)c1ccc(NC(=O)COC(=O)c2c3c(nc4ccccc24)/C(=C\c2ccc4c(c2)OCO4)CCC3)cc1`, the inhibition was -5.16%. With `Cc1ccc(S(=O)(=O)NCC(=O)Nc2ccc3c(c2)OCCO3)cc1` the figure was 5.88%.

As for `O=C1CCC(Cc2ccccc2)N1` (centres undefined), the inhibition was 0.74%.

For the compound `COc1ccc(-n2ncc3c2CC(C)(C)CC3NC(=O)CCc2c(C)nn(C)c2C)cc1` (centres undefined), the inhibition is -4.92%. `Clc1ccc(Nc2nc(-c3cccs3)cs2)nc1`: the inhibition is 6.93%. The same measure for `O=C(Cc1ccccc1)Nc1ccc(C(=O)Nc2ccccc2C(=O)O)cc1`: 2.96%; for `O=C(Oc1cccc(C(=S)N2CCOCC2)c1)c1cccc(Cl)c1`: -2.58%; for `COc1ccc(Nc2ncnc3sc(-c4ccccc4)cc23)c(OC)c1`: -1.63%.

In the case of `COc1ccccc1Cc1nc(-c2ccc(C)cc2)no1`, the inhibition was 3.61%.

In the case of `O=C(C1CCC(=O)N(C2CC2)C1)N1CCN(c2ccc(Cl)cc2)CC1` (centres undefined), the inhibition is 0.69%. Consider `Cc1cc(C)n2nc(SCC(=O)NC(=O)NCc3ccco3)nc2n1`, for which the inhibition was 0.53%. For `CC(OC(=O)c1ccc2noc(-c3ccccc3)c2c1)C(N)=O` (centres undefined), the inhibition is 26.5% (active). As for `COC(CNC(=O)c1ccc2c(c1)ncn2-c1cc(C)cc(C)c1)OC`, the inhibition is -2.44%. The same measure for `C/C(=N\NC(=O)c1ccccc1F)c1ccccn1`: 21.6% (active); for `CCCCCc1ccc(-c2cn(Cc3ccc4ccccc4c3)nn2)cc1`: -4.93%. With `CCOC(=O)N1CCN(C(=O)C(=O)Nc2sc3c(c2C#N)CC(C)(C)OC3)CC1` the figure was -2.63%; with `CCc1ccc(S(=O)(=O)N/N=C\c2ccc([N+](=O)[O-])o2)cc1`, -5.89%. Turning to `COc1ccc(C)cc1NC(=O)CSc1ccc(Cl)cc1`, the inhibition is 1.35%. Regarding `CS(=O)(=O)c1sc2nc(-c3ccccc3)cc(-c3ccccc3)c2c1N`, the inhibition is 0.41%. The same measure for `C=C(C)COc1ccc(-c2ncncc2-c2ccc(OC)cc2)c(O)c1`: 3.58%. The same measure for `Cc1cc(C2=NNC(=Nc3ccc(S(=O)(=O)N4CCOCC4)cc3)SC2)c(C)n1CC1CCCO1` (centres undefined): 1.56%; for `CCCn1nc(NC(=O)C(C)C)c2cc3cc(OC)ccc3nc21`: -7.87%. The same measure for `O=C(Nc1nnc(C2CC2)s1)c1ccccn1`: 16%; for `C=CCn1c(C)cc(C2=NNC(=NCC)SC2)c1C`: 44.5% (active). Take `O=C(c1ccncc1)c1ccc([N+](=O)[O-])cc1`: the inhibition was 1.75%. With `CC(=O)NS(=O)(=O)c1ccc(N/C(N)=N/c2nc(C)cc(C)n2)cc1` the figure was -3.21%. The same measure for `COCC(C)OC(=O)c1c(N)n(CCCN2CCOCC2)c2nc3ccccc3nc12` (centres undefined): 4.05%; for `COc1ccc(C(=O)NCCn2nc(C)cc2C)cc1OC1CCN(C(C)=O)CC1`: 0.85%.

For the compound `Cc1nc(NC(=O)c2cccc(Cl)c2)sc1-c1csc(Nc2cccc(Cl)c2)n1`, the inhibition is 67.3% (active). The same measure for `COc1ccccc1CNC(=O)[C@@H]1CCCN1C(=O)[C@@H]1Cc2ccccc2CN1C(=O)OC(C)(C)C`: 0.82%. With `Cc1ccc(SCC(=O)NNC(=O)c2ccc(S(C)(=O)=O)cc2)cc1` the figure was 2.29%; with `CCOC(=O)c1cnc(SC)nc1Sc1ccc(Cl)cc1Cl`, -1.52%. The same measure for `COc1ccc(Cl)cc1C(=O)NCC#N`: -11.2%; for `COc1ccc(Cl)cc1NC(=O)Cn1nc(-c2ccc(C)cc2)n(C)c1=S`: 17.9% (active). As to `CCCN1C2CCCC1CC(NC(=O)NC13CC4CC(CC(C4)C1)C3)C2` (centres undefined), the inhibition was 2.81%. Take `CC1(c2cccc([N+](=O)[O-])c2)CC(C)(C)N(C(=O)c2ccccc2)c2ccccc21` (centres undefined): the inhibition was 2.72%. With `CCOC(=O)c1ccccc1NS(=O)(=O)c1c(C)nc2sccn2c1=O` the figure was -1.63%; with `O=C(COc1nsnc1N1CCOCC1)Nc1ccccc1Cl`, -3.12%; with `COc1nc(-c2ccc(Cl)cc2)ccc1-c1noc(-c2cccs2)n1`, -4.45%. With `Cc1ccc(C(=O)CSc2ccccc2C(=O)O)cc1` the figure was 23.8% (active); with `COc1ccc(-c2cn(-c3ccc(OC)cc3)c(=S)[nH]2)cc1`, 0.9%; with `COc1ccccc1NC(=O)CN(c1ccccc1OC)S(=O)(=O)c1ccccc1`, 0.43%. As for `Cc1ccccc1C1CC(c2cccs2)=NN1S(C)(=O)=O` (centres undefined), the inhibition was -0.31%.

For the compound `CC(C)(C)Nc1nc(-c2ccccn2)nc2ccccc12`, the inhibition is -0.49%. Regarding `CCn1c(=O)c(=O)[nH]c2c(=O)oc3ccc(S(=O)(=O)Nc4ccc(OC)cc4)cc3c21`, the inhibition was 1.48%. The same measure for `CN(C)c1ccc(C2N(C)C(=O)c3ccccc3N2C)cc1` (centres undefined): 4.78%; for `COc1cccc(/C=C/c2ccc3ccccc3n2)c1OC(C)=O`: 26.1% (active).
